Results: PubChem BioAssay (NCI)
Compounds without any hit were thinned out: in the full panel of roughly 83,000, 20% have a hit.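 Single-concentration screen, 48 h exposure, 96-well plates. Endpoint: percent growth. Below 10 = active.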 A number with no mark means an inactive call. The source made the active and inactive calls.

Each compound was assayed on TK-10 renal (assay: NCI-60 one-dose screen, 48 h (100 = growth as untreated, 0 = no growth, -100 = all killed)). Conditions: 10 µM unless noted.
Protocol: Growth inhibition of the TK-10 human tumor cell line is measured as a screen for anti-cancer activity. Cells are grown in 96 well plates and exposed to the test compound for 48 hours. Compounds are tested at a single concentration, which is 10^-5 M for most compounds. The reported endpoint is percent growth (GI% or GIPRCNT), where numbers from 0 - 100% represent growth inhibition, and numbers from -100% - 0 represent cell death. For example, a value of 40 represents 60% growth inhibition. A value of 0 means no net growth occurred over the course of the experiment. A value of -40 indicates 40% of cells at the beginning of the experiment died by the end of the experiment. A value of -100 means all cells are dead at the end of the experiment.
NCI-60 Human Tumor Cell Lines Screen was performed using the standard one-dose NCI protocol, which is described in more detail at https://dtp.cancer.gov/discovery_development/nci-60/default.htm.
Compounds with GIPRCNT values below 10 were considered active. Activity score was based on GIPRCNT using the following formula: […]
Score is 0 for GIPRCNT values of 100 or above, 50 for GIPRCNT values of 0, and 100 for GIPRCNT values of -100.
For `COc1ccccc1-c1ccc2c(N)c(C(=O)c3ccc4c(c3)OCO4)sc2n1`, the growth was 73.8%. Compound `Nc1nc(-c2ccc(F)cc2)cc(-c2cnn(-c3ccccc3)n2)n1` has a growth of 121%. With `COc1cc2nc3cc([N+](=O)[O-])ccc3c(NCCCNCC(C)(C)O)c2cc1OC` the growth was -31.7% (active). `CS(CCCCN=C=S)=NC(=O)c1c(F)c(F)c(F)c(F)c1F` (stereo not given) showed a growth of 66.6%. For `CN(C)c1ccc(/C=C(\C#N)c2nc3ccccc3s2)cc1`, the growth was 121%. In the case of `Brc1cccc(-c2cc(-c3ccc4c(c3)OCCO4)[nH]n2)c1`, the growth is reported as 59% [25 µM]. With `C(=N\Nc1ccccn1)/c1ccccn1` the growth was 17.5%. `CN(C)CCCC(=O)Nc1ccc(Cn2nnc3c2C(=O)c2nnn(Cc4ccc(NC(=O)CCCN(C)C)cc4)c2C3=O)cc1` was tested, and the growth was 116%. `O=C(CCCN1CCOCC1)Nc1ccc(Cn2nnc3c2C(=O)c2nnn(Cc4ccc(NC(=O)CCCN5CCOCC5)cc4)c2C3=O)cc1` gave a growth of 116%. `C=C1CC[C@@H]2[C@](C)(COC(C)=O)[C@H](OC(C)=O)CC[C@@]2(C)[C@@H]1CC(Nc1ccc(S(=O)(=O)Nc2ccc(Cl)nn2)cc1)C1=CCOC1=O` (stereo not given in full) was tested, and the growth was 69.8%. Work on `O=C(/C=C/c1ccc(B(O)O)cc1)/C=C/c1ccc(B(O)O)cc1` yielded a growth of 99.3%. In the case of `COc1nc2c(cc1S(=O)(=O)c1ccccc1)CCc1c-2cnn1Cc1ccccc1`, the growth is reported as 61%. In the case of `CCCCN(CCCC)Cc1c(C)[nH]c2cc(OC)ccc2c1=O`, the growth is reported as 104%. For `O=C(/C=C\c1ccc2ccccc2n1)c1cc(Cl)ccc1O`, the growth was 95.1%. `O=[N+]([O-])c1cccc(-c2nc3sccn3c2-c2ccnc(NCCCNS(=O)(=O)c3ccc(F)cc3)n2)c1` showed a growth of 44.6%. With `COc1ccc2c(c1)C(=O)/C(=C/c1cccc(OCC(=O)Nc3nc4c(s3)CCCC4)c1)O2` the growth was -69.6% (active). `C=C1CC2(OC1=O)C(=O)N(CCCCCCCN1C(=O)C3(CC(=C)C(=O)O3)c3ccccc31)c1ccccc12` (stereo not given) showed a growth of 45.2%. `CCN(CC)CCCNc1cccc2c(SCc3ccccc3)ccnc12` showed a growth of 63.7%. `CC(C)(C)n1cc(-c2ccnc(NCCCNS(=O)(=O)c3cccc4ccccc34)c2)c(-c2cccc(O)c2)n1` was tested, and the growth was 74.8%. With `CC(C)[C@H]1COC(=O)N1[C@@H]1C(=O)N([C@@H](CCC(=O)N2CCN(C3CCCC3)CC2)C(=O)N[C@@H]2CCCc3ccccc32)[C@@H]1/C=C/c1cccc(Br)c1` the growth was 30.9%. `COc1cc(C2CC(=O)Nc3c2c(C)nn3-c2nc3ccccc3[nH]2)cc(OC)c1OC` (stereo not given) showed a growth of 109%. `CC(=O)N1CC(Nc2ccc(OC(F)(F)F)cc2)=CC1=O` gave a growth of 51.9%. `CCCCCCCCCC(=O)Oc1ccc(/C(=C(/C)Cc2cccc(OC)c2)c2ccc(OCCN(C)C)cc2)cc1` gave a growth of 109%. For `O=C(O)c1ccc2c(c1Sc1ccccc1)C(=O)c1ccccc1C2=O`, the growth was 86.5%. Work on `COCCCN=C(N)c1ccc(NC(=O)c2ccc(C(=O)Nc3ccc(C(N)=NCCCOC)cc3)cc2)cc1` yielded a growth of 113%. Compound `Clc1ccc(-c2nnc(COc3ccccc3Cl)o2)cc1` has a growth of 69.9%. With `C=CC[N+]1(CCO)CCN=C1CCCCCCCCCCCCC` (stereo not given) the growth was -87% (active). For `Cc1cc(=O)oc2cc(Oc3nc(-c4ccc(Cl)cc4)cn4c(-c5ccc(Cl)cc5)cnc34)ccc12`, the growth was 104%. For `O=C1Nc2ccccc2C12CC(c1ccc(Cl)cc1)=NN2` (stereo not given), the growth was 115%. For `COc1ccc(-c2cc(-c3ccc(N(C)C)cc3)nc(NC(=O)c3ccncc3)n2)cc1`, the growth was 105%. `CC/C=C\C[C@H](O)C/C=C1/C(=O)C=C[C@@H]1C/C=C\CCCC(=O)OC(C)C` was tested, and the growth was -3.87% (active). `CNC(=O)c1cc(Oc2ccc3nc(NC(=O)Nc4ccc(N5CCC(N(C)C)CC5)cc4)sc3c2)ccn1` showed a growth of 115%. `COc1cc(/C=N\NC(=O)CN2CCN(c3cc4c(cc3F)c(=O)c(C(=O)N/N=C/c3ccc(O)c(OC)c3)cn4C3CC3)CC2)ccc1O` gave a growth of 91.7%. In the case of `COc1ccc(OCC(=O)Nc2ccc(-c3nc4ccccc4s3)cc2C)cc1`, the growth is reported as 64.9%. Compound `O=C(O)c1cn(C2CC2)c2cc(N3CCN(Cc4nc5c(cnn5-c5ccc([N+](=O)[O-])cc5)c(=O)[nH]4)CC3)c(F)cc2c1=O` has a growth of 122%. `CNC(=O)c1cc(Oc2ccc3nc(NC(=O)Nc4ccc(CN5CCOCC5)c(C(F)(F)F)c4)sc3c2)ccn1` gave a growth of 43.9%. `CC/C(=C(\c1ccccc1)c1ccc(OCCNC)cc1)c1ccccc1` was tested, and the growth was -80.7% (active). `CCC(c1ccccc1)C(CC)c1ccc(O)c(O)c1` (stereo not given) showed a growth of 106%. With `c1c2c(cc3c1OCO3)Cc1cc3c(cc1Cc1cc4c(cc1C2)OCO4)OCO3` the growth was 116%. With `CC1=NNC(=O)C1C` (stereo not given) the growth was 377%.
